Screens deposited in PubChem BioAssay by Milwaukee Institute for Drug Discovery.
In the library only some 6.8% were active in any assay of this set; here they are far more common.
Cy5 interf NS3h: counter-screen for HCV NS3 helicase inhibitors: fluorescence interference | fluorescence interference ratio at 100 µM | Cy5-dT15 DNA with NS3h; actives lie on both sides; signal over control mean, under 1 quenches | hit rate 6% among 16,000;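 active = compound fluorescence over control fluorescence at most 0.8, a quencher, or at least a set upper limit, an enhancer; inactive = ratio between 0.8 and the set upper limit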
HCV NS3h FP: hepatitis C NS3 helicase inhibition, primary screen | hit rate 1.6% among 16,000 | NS3h Cy5-dT15 DNA binding, fluorescence polarization | inhibition, % at 100 µM;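 active = inhibition above the average over every tested compound plus 3 SD, cut at about 40% in these data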
NS3h confirm: hepatitis C NS3 helicase inhibition, confirmation; shares compounds with HCV NS3h FP; NS3h binding to Cy5-dT15 DNA, fluorescence polarization; inhibition, % at 100 µM; hit rate 20% among 240; AID 720485;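 active = percent inhibition of 50% or more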
SSB FP counter: disrupts E. coli SSB binding to DNA in counter-screen; shares compounds with HCV NS3h FP; E. coli SSB binding Cy5-dT15, fluorescence polarization; inhibition, % at 100 µM; hit rate 40% among 240; AID 720486;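 active = inhibition of at least 50%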;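 also: displacers lower Cy5 polarization so higher inhibition means more SSB displaced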
Target sequence (P0AGE0 whole entry, looked up): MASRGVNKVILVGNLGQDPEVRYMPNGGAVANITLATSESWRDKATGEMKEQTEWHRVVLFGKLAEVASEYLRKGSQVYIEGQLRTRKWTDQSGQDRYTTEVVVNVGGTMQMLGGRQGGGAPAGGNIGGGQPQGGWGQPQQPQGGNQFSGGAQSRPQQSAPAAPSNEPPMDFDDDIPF
Cy5 SSB fluor CB: Cy5 fluorescence interference in NS3h counter-screen; shares compounds with HCV NS3h FP; fluorescence interference ratio at 100 µM; hit rate 8% among 240; Cy5-dT15/E. coli SSB fluorescence interference; actives lie on both sides; AID 720487;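 active = fluorescence interference ratio at or above 1.2, signal boosting, or at or below 0.8, signal quenching; inactive = ratio between 0.8 and 1.2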;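 also: ratio of compound well signal to mean negative control signal so 1 means no effect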
Cy5 fluor confirm: Cy5 fluorescence interference, confirmation counter-screen | shares compounds with HCV NS3h FP | Cy5-dT15 DNA/NS3h fluorescence interference counterscreen | fluorescence interference ratio at 100 µM, hits read low | hit rate 44% among 240 | AID 720489;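 active = fluorescence interference ratio at or below 0.8 quencher or at or above a set limitenhancer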;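 also: ratio of compound fluorescence to mean of negative controls so 1 means no interference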
An asterisk follows results filed as active.

SMILES	Cy5 interf NS3h	HCV NS3h FP	others
Cc1cccc(-n2c(-c3ccccc3F)nc3ccccc3c2=O)c1	0.97	5
COc1ccc(CCNCc2cccc(Br)c2)cc1OC	1.1	-6
CCN1CCC2(CC1)CC(C)c1cccc(C)c1N2 (stereo unspecified)	1.1	-18
O=C1NC(=S)N(c2ccc(Br)cc2)C(=O)/C1=C/c1ccc(-c2ccc(C(=O)O)cc2)o1	1	13
O=C1NC(=O)C(=Cc2ccc(-c3ccccc3C(=O)O)o2)C(=O)N1	1	68*	NS3h confirm=54*;SSB FP counter=25;Cy5 SSB fluor CB=0.98;Cy5 fluor confirm=0.98
COc1ccc(C=C2C(=O)NC(=S)NC2=O)c(OC)c1	0.78*	11
Cc1cc(-c2ccc(C=C3C(=O)NC(=S)NC3=O)o2)cc([N+](=O)[O-])c1C	0.93	17
CCOC(=O)C(P(=O)(OCC)OCC)P(=S)(c1ccccc1)c1ccccc1 (stereo unspecified)	1	-18
O=C(Nc1ccc(Cl)cc1C(=O)c1ccccc1)c1cncc(Br)c1	0.94	11
COc1ccccc1C1(CCNCc2ccc(N(C)C)cc2)CCOC(C)(C)C1 (stereo unspecified)	0.99	6
O=C1NC(=O)N(c2ccc3c(c2)OCO3)C(=O)/C1=C/c1ccc(OCc2cccc(C(=O)O)c2)cc1	1.1	48*	NS3h confirm=20;SSB FP counter=58*;Cy5 SSB fluor CB=0.95;Cy5 fluor confirm=0.75*
O=[N+]([O-])c1ccc(N2CCNCC2)cc1NCCc1ccccc1	0.78*	10
Cc1cc(C=C2C(=O)NC(=O)NC2=O)c(C)n1C	0.93	-2
COc1cccc(C=C2C(=O)NC(=O)NC2=O)c1	0.98	32
O=C1NC(=O)C(=Cc2ccc(O)c(O)c2)C(=O)N1	0.97	35
Cc1cc([N+](=O)[O-])nn1CC(=O)Nc1ccc(Cl)cc1C(=O)c1ccccc1	0.57*	9
Cc1cccc(N2C(=O)/C(=C/c3ccc(OCc4cccc(C(=O)O)c4)cc3)C(=O)NC2=S)c1	1	-6
Cc1ccc(-n2c(-c3ccncc3)nc3ccccc3c2=O)cc1	1	1
Cc1cc(OCC(N)=O)c2c3c(c(=O)oc2c1)CCC3	1.2	16
CCCc1ccc(OCCNc2ccc([N+](=O)[O-])c3cccnc23)cc1	1	11
O=C1NC(=S)NC(=O)C1=Cc1ccc(OCc2cccc3ccccc23)cc1	0.9	53*	NS3h confirm=29;SSB FP counter=66*;Cy5 SSB fluor CB=0.85;Cy5 fluor confirm=0.87
Cc1ccc(C)n1-c1ccc(N2CCNCC2)c([N+](=O)[O-])c1	0.32*	-18
CN(C)c1ccc(C=C2C(=O)NC(=S)N(c3ccccc3F)C2=O)cc1	1	34
Cc1ccc(C(=O)Nc2ccc(N/C(N)=N\[N+](=O)[O-])cc2)cc1	1	-2
O=[N+]([O-])c1ccc(NCCCO)c2ncccc12	0.93	-14
SMILES	Cy5 interf NS3h	HCV NS3h FP	others
O=C(Nc1ccc(Cl)cc1C(=O)c1ccccc1)c1ccc([N+](=O)[O-])cc1	0.95	10
O=C1NC(=O)C(=Cc2ccccc2OCc2ccccc2Cl)C(=O)N1	0.58*	56*	NS3h confirm=25;SSB FP counter=28;Cy5 SSB fluor CB=0.92;Cy5 fluor confirm=0.73*
Cc1ccc(N2C(=O)NC(=O)/C(=C\C=C\c3ccccc3)C2=O)cc1	0.91	14
O=C1NC(=S)NC(=O)C1=Cc1ccc(OCc2cccc(C(=O)O)c2)cc1	1.1	58*	NS3h confirm=38;SSB FP counter=89*;Cy5 SSB fluor CB=0.9;Cy5 fluor confirm=0.9
Cc1cccc(OP(=O)(Oc2ccccc2)Oc2cccc(C)c2)c1	0.9	6
Cc1ccc(N2C(=O)/C(=C/c3ccc(-c4cccc(C(=O)O)c4)o3)C(=O)NC2=S)cc1	1	83*	NS3h confirm=55*;SSB FP counter=105*;Cy5 SSB fluor CB=0.81;Cy5 fluor confirm=0.93
O=C(CNS(=O)(=O)c1ccccc1)Nc1ccc(Br)cc1C(=O)c1ccccc1	1	31
COc1ccc(CN2CCN(Cc3cccc(Br)c3)CC2)cc1Br	1	-1
CCN1C(=O)C(=Cc2ccc(N(CC)CC)cc2)C(=O)N(CC)C1=S	2*	55*	NS3h confirm=29;SSB FP counter=7;Cy5 SSB fluor CB=1.2;Cy5 fluor confirm=1.4*
Cc1cc(OCc2ccc(Cl)cc2)c2c3c(c(=O)oc2c1)CCC3	1.1	6
OC1C2CCCC1C(N1CCCCC1)CC2 (stereo unspecified)	0.99	1
